Screens as filed in PubChem.
TTR transcr act – TTR transcription activation, primary screen; hit rate 1.3% among 92,000; SH-SY5Y TTR promoter Gaussia luciferase, luminescence; 100% = recombinant luciferase protein wells; activation, % at 16.7 µM;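 active = activation above the mean of all tested compounds plus 3 SD, cut at about 9.5% in these data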;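 note: cells exposed to compounds for one day before reading; 0% = median of all test compound wells on the plate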
HuH7 TTR inh – counter-screen for TTR activators: TTR transcription inhibitors in HuH7 cells; AID 1117279; inhibition, % at 16.7 µM; shares compounds with TTR transcr act; hit rate 4% among 1,100; HuH7 TTR promoter-Gaussia luciferase reporter, luminescence;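 active = average inhibition above the solvent-only control wells' mean plus 3 SD, cut at about 15% in these data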;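 note: 0% = cells with DMSO only and 100% = cells with inhibitor control FD; inhibitors lower well luminescence so higher value means more inhibition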
TTR act confirm – human TTR transcription activation, confirmation. shares compounds with TTR transcr act. SHSY5Y TTR promoter Gaussia luciferase, luminescence; 100% = purified Lucia enzyme wells, no cells. activation, % at 16.7 µM. 1,100 tested, under 10 active. AID 1117280;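 active = mean activation above a set limit taken from the earlier primary screen, cut at about 11% in these data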;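 note: 0% = DMSO-treated cells and 100% = recombinant Lucia luciferase without cells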
* hit, by the source's call. Only a selection was taken, and hits are over-represented in it overall.

SMILES	TTR transcr act	others
CC(C)Cc1cc(C(=O)NCCCN2CCOCC2)no1	11*	HuH7 TTR inh=2;TTR act confirm=-1
Cc1ccc(NC(=O)CN(C)C(=O)COc2c(Cl)cc(Cl)c3ccc(C)nc23)cc1	13*	HuH7 TTR inh=-42;TTR act confirm=0
COc1ccc(OC)c(N=C(C)C2=C(O)COC2=O)c1	0
Cc1ccc(NC(=O)CSc2nnc(CN3CCOCC3)n2-c2ccccc2)cc1	-1
CCc1ccc(-n2ncc(Cl)c(Oc3ccc(OC)cc3)c2=O)cc1	-2
CC1=C(C(=O)OCc2ccccc2)C(c2ccccc2Cl)NC(=O)N1C (stereo not drawn)	2
CC(C)c1ccc(CC(=O)N2CCC2(C)C(=O)NS(=O)(=O)c2cccc(OC(F)F)c2)cc1 (stereo not drawn)	-2
O=C(Nc1ccc(F)cc1)OCc1cn(Cc2ccc(F)cc2F)nn1	0
COCCCNCCCCOc1ccccc1-c1ccccc1	1
Cc1ccc(C(=O)Oc2coc(CSc3ncccn3)cc2=O)cc1[N+](=O)[O-]	-1
c1nc(NCC2CC2)c2cc(-c3ccc4c(c3)OCO4)ccc2n1	0
Cc1ccc2c(Cl)cc(Cl)c(OCC(=O)NC(=O)NCc3ccco3)c2n1	-2
CCN=C1SC(C(=O)Nc2cc(Cl)cc(Cl)c2)CC(=O)N1CC (stereo not drawn)	0
CC(C)(C)c1ccc(C(=O)Nc2cc(Cl)ccc2C(=O)O)cc1	-2
O=C(N/N=C/c1ccc(O)c(O)c1)N/N=C/c1ccc(O)c(O)c1	11*	HuH7 TTR inh=-10;TTR act confirm=-1
O=S1(=O)N[C@H](c2ccccc2)COc2cc(Br)ccc21	3
C[C@H]1CCCN1c1cccc2c1S(=O)(=O)N(C1CC1)CCCO2	-1
O=C(COc1ccccc1)N=C1SC2CS(=O)(=O)CC2N1c1ccccc1 (stereo not drawn)	-1
C#CC(CO)N(CCN(Cc1ccccc1)C(C#C)CO)Cc1ccccc1 (stereo not drawn)	1
O=C(COC(=O)c1cc(Br)ccc1O)NNC(=O)c1ccc([N+](=O)[O-])cc1	-2
C#CCOCCOCCOCCNc1nc(N2CCOCC2)nc(N2CCN(C(=O)[C@H](CCCCN)n3cc([C@@H](N)CO)nn3)CC2)n1	2
COC(=O)c1cc(NCc2ccccc2F)ccc1N1CCOCC1	10*	HuH7 TTR inh=-9;TTR act confirm=-1
Cc1cc2c(NC(=O)Nc3ccc(C(F)(F)F)cc3)cccc2nn1	0
CCOC(=O)[C@@]12CCC3=C1N(CCC3)C(=O)[C@H](CC(=O)NCc1cccc3ccccc13)C2	1
O=C(NCc1ccccn1)[C@@H]1CCCN1C(=O)[C@@H]1CCCN1C(=O)c1cccc(Cl)c1	0
SMILES	TTR transcr act	others
CCC(C)CCN1C(N(C)C)=NC[C@@H]1CC(C)C (stereo partly drawn)	12*	HuH7 TTR inh=-3;TTR act confirm=-1
O=C(CNC(=O)c1ccco1)OCc1ccccc1Cl	11*	HuH7 TTR inh=-10;TTR act confirm=0
CC(=O)c1ccc(NC(=O)Cn2nc(C)cc2C)cc1	10*
CC(=O)Nc1sc2c(c1-c1nc3ccccc3s1)CCN(C(C)C)CC2	3
Cn1c(=O)cc(SCC(=O)NCCN2CCN(c3ccccc3F)CC2)c2cc(Cl)ccc21	0
CC1(c2ccc(OC(F)F)cc2)NC(=O)N(CC(=O)Nc2ccc3c(c2)OCO3)C1=O (stereo not drawn)	-2
O=C1CCC[C@H]2C[C@H](NCc3cccc(F)c3)CC[C@]23CCCN13	0
O=C(Cc1ccc(F)cc1)N/N=C/c1ccccn1	1
CCCCCn1nnnc1C1(C)CSCC(=O)N1Cc1ccco1 (stereo not drawn)	8
CN(Cc1ccccc1)C(=O)OCc1cn(Cc2c(F)cccc2F)nn1	-1
CCCC[C@H](C(=O)N(C)c1cccc(OC)c1)[C@@H](O)c1ccc(Cl)cc1	-2
Cc1noc(C)c1COc1ccc(C(=O)Nc2ccccn2)cc1	0
Nc1[nH]c2cc(C(F)(F)F)ccc2c1C(=O)NCc1ccc(F)cc1	2
Cc1csc(NC(=O)CSc2nnc(Cc3cccn3C)n2-c2ccc(F)cc2)n1	0
O=C(NCCc1c[nH]c2ccccc12)OCc1cn(-c2cccc(Cl)c2)nn1	0
Cc1ccc(-c2n[nH]c(=S)n2/N=C/c2cccs2)cc1	14*	HuH7 TTR inh=-16;TTR act confirm=0
Cc1cccc(NC(=O)CSCC(=O)N(C)Cc2c(F)cccc2Cl)c1	-1
CCCCn1c(=O)n(Cc2cccc(F)c2)c(=O)c2c1ncn2Cc1ccco1	19*	HuH7 TTR inh=-5;TTR act confirm=0
Cc1ccc(-n2nc3ccc(NC(=O)c4ccc5c(c4)OCO5)cc3n2)cc1	1
Cc1ccc(CN2CCCCC(NC(=O)c3ccc(Br)cc3)C2=O)cc1 (stereo not drawn)	-2
O=C(NNC(=S)NC1CC2C=CC1C2)c1ccncc1 (stereo not drawn)	1
COc1cc2c(cc1OC)C(c1cccc(F)c1)CC(=O)N2 (stereo not drawn)	18*	HuH7 TTR inh=2;TTR act confirm=0
CCOC(=O)[C@]12CCCC=C1N(Cc1ccccc1)C(=O)[C@H](CC(=O)NCc1ccc(OC)c(OC)c1)C2	-2
CCOC(=O)C1CCN(C(=O)C(C)(C)NC(=O)Nc2ccc(OC)c(Cl)c2)CC1	-1
CCOC(=O)N1CCN(C(=O)C[C@H]2C[C@@]3(C(=O)OC)C(=C[C@H](C(C)C)O[C@@H]3C3CC3)N(Cc3ccc(Cl)cc3Cl)C2=O)CC1	-1
SMILES	TTR transcr act	others
CCN1C(=O)[C@H]2[C@@H](c3ccc(OC)cc3)N3C(=O)CN(Cc4ccccc4)C(=O)[C@@]3(Cc3ccccc3)[C@H]2C1=O	5
NC(=O)C1CCN(c2nnnn2-c2ccccc2)CC1	10*	HuH7 TTR inh=-13;TTR act confirm=-1
CCC(C)(C)NC(=O)C(c1ccccc1F)N(Cc1ccco1)C(=O)Cn1nnc2ccccc21 (stereo not drawn)	6
C[C@@H](CN=[N+]=[N-])CN1CC[C@H](C(C)(C)C)CCC1=O	4
O=S(Cc1ccccc1)c1ccccc1 (stereo not drawn)	1
Cc1cccc(C(=O)c2ccccc2C(=O)O)c1	11*	HuH7 TTR inh=-7;TTR act confirm=1
C[C@H](CO)N1C[C@H](C)[C@H](CN(C)Cc2ccc(Oc3ccccc3)cc2)Oc2cc(Br)ccc2S1(=O)=O	13*	HuH7 TTR inh=-7;TTR act confirm=-1
O=C(NCC(c1ccccc1)c1ccccc1)[C@H](Cc1c[nH]c2ccccc12)NC1(C(=O)NC2CCCCC2)CCCC1	1
COC(=O)[C@]12C[C@H](CC(=O)N3CCCCC3)C(=O)N(Cc3ccc(Cl)cc3Cl)C1=C[C@H](C(C)C)O[C@@H]2C1CC1	0
Cc1cccc(C(=O)NCC(c2ccc(F)cc2)N2CCOCC2)c1 (stereo not drawn)	4
Cn1cccc1C(=O)Nc1ccc(Cl)c(S(=O)(=O)N2CCCCC2)c1	2
COC(=O)c1cccc(NC(=S)Nc2cccc(Cl)c2Cl)c1	1
COc1ccc(Oc2ccc(N/C=C3\CCCC3=O)cc2)cc1	0
CCn1c2ccccc2c2cc(CN3CCN(S(=O)(=O)CC)CC3)ccc21	19*	HuH7 TTR inh=-9;TTR act confirm=1
Cn1c(=O)n(CCC(=O)O)c2ccccc21	-1
